# Data: the supplement of paper PMC3334620
# Over roughly 33,000 sequences, “E-score (-0.5 to 0.5)” has its median near -0.012; the highest 2% begin near 0.27. The full list was thinned out, with the highest values kept by preference.
# Molecular target: T1, Vhr1 (UniProt P40522)
# T1 sequence: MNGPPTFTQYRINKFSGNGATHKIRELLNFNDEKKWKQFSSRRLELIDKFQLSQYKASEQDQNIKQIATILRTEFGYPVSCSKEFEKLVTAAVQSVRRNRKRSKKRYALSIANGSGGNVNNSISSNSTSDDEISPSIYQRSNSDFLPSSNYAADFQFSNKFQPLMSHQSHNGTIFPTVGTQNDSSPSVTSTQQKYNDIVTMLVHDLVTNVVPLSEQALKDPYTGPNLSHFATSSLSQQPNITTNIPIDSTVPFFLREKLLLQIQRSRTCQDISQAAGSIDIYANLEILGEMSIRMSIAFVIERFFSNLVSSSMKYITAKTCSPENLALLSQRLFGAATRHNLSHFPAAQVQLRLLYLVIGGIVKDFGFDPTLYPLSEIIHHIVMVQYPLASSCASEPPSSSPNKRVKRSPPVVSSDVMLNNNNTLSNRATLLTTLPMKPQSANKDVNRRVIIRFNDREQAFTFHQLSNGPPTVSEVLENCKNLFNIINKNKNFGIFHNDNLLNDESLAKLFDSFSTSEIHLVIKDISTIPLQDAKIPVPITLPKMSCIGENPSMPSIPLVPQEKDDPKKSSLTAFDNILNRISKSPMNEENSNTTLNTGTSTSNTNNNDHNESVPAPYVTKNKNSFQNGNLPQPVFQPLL
# Experiment: PBM E-score (8-mer binding enrichment) (E-score (-0.5 to 0.5)); higher = stronger / more preferred TF binding
# Settings: protein concentration: 200 nM; construct: GST-full length
# Protocol: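 Universal 'all 10-mer' protein binding microarrays (Agilent AMADID 015681) probed with GST-tagged S. cerevisiae TFs (full-length or DBD) made by in vitro transcription/translation (PURExpress), about 100-200 nM. Bound TF was detected with fluorescent anti-GST. Each ungapped 8-mer (which stands for itself and its reverse complement) is scored by the PBM enrichment score (E-score), a modified Wilcoxon-Mann-Whitney statistic from -0.5 to +0.5, computed with the Universal PBM Analysis Suite. Scale: above 0.35 generally sequence-specific binding.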
row,Sequence,PBM E-score
1,TCACACCA,0.17
2,AATCAGTG,0.0903
3,AACTAAAT,-0.0313
4,CCGTGTTC,0.271
5,GGTACTTA,-0.103
6,ACGGGTCA,-0.077
7,GAATTTGC,-0.0954
8,GACACACA,0.298
9,CGGACTCA,0.381
10,CCCCCTCC,-0.0898
11,ACACACAA,0.226
12,AAAGGTCA,-0.173
13,AGTCTTGC,0.0289
14,GGGCTGGA,-0.0152
15,CATGACAA,0.0092
16,GCTGCGCC,0.0437
17,ACACTTCG,0.0579
18,GGCTAACA,-0.0545
19,ACCCACAG,0.157
20,GGTGCTAA,-0.166
21,ATCACATA,0.19
22,CCCAACCC,0.118

row,Sequence,PBM E-score
1,CCAGCATA,0.0195
2,CTCGATTA,0.216
3,CTGACCCC,-0.0745
4,AAATAGTG,-0.149
5,CGACAGAG,0.0418
6,CGAATCAA,0.127
7,GAAGATAA,-0.0175
8,AGAGCGCT,-0.249
9,CACAATGC,0.132
10,CATGAGGC,-0.159
11,GATGAGTA,0.382
12,AAGGGTGC,-0.0494
13,AGAGTCAG,0.399
14,TATATATA,0.318
15,ACACGGAT,0.287
16,AAAGCCAT,-0.0236
17,AGCGCATA,-0.0303
18,CAAAGCCG,-0.295
19,GACCCGCA,0.109
20,ACCTATAG,-0.144
21,CGGGGTGA,0.275
22,ATTCTATC,-0.154

row,Sequence,PBM E-score
1,ACAGGGAC,-0.138
2,CTATATAC,0.241
3,ACATGTGC,0.117
4,CCAGGTTA,-0.0596
5,AGCTGACG,-0.12
6,CCCGCCGG,0.134
7,GGCGCTAC,-0.192
8,CAAGCAAG,-0.0582
9,ACCAACCA,0.163
10,CATGAATC,0.31
11,CTGACTTA,0.187
12,CGTGACTC,0.472
13,ATTGTGGG,0.156
14,ACCCCAAT,-0.0588
15,GCTAATCA,0.262
16,CCAAATCG,-0.166
17,CAACATGG,0.0395
18,CGGACTTA,-0.189
19,GACACATA,0.197
20,CATTCCGA,0.0348
21,ATGATTTA,0.295
22,AACGCGTC,-0.137

row,Sequence,PBM E-score
1,ACAGCGAT,-0.04
2,CCGCCCCG,0.365
3,AGTCAGTA,0.323
4,CGCTCACA,0.137
5,AGCCAGTA,0.133
6,CCATCATA,0.0955
7,ACTCGCTA,0.133
8,GGTCAACC,0.0175
9,ATTGCCCA,-0.113
10,AACTCACC,0.224
11,ATCAAAGG,-0.0468
12,ACTCACGC,0.366
13,CTCACCGA,0.183
14,CGCTGTTA,-0.0856
15,GTAGGCGA,0.097
16,GGCTATGA,0.0249
17,CACTCGCC,0.147
18,ACCGACTA,-0.0288
19,GATGACTA,0.447
20,CTGTGTTA,0.169
21,AGTCATAC,0.407
